Where “and” joins values, the source holds several entries; their conditions need not be identical. Equal entries are not always repeated. Some compounds were tested as several samples or in several runs, with calls that do not always agree. Calls of active or inactive are those of the source. Unless noted, calls follow the shape of the dose curve; as a rule, active = well fitted curve in the direction sought with a large enough effect in the repeat runs; inconclusive = weak or mixed curves; inactive = no such curve, though single readings can be large; an effect the other way counts as inactive or inconclusive.

For eleven compounds, Potency and activation results are on record in PubChem BioAssay (Tox21).

Experiment [1] can be described thus: qHTS assay to identify small molecule antagonists of the glucocorticoid receptor (GR) signaling pathway - cell viability counter screen (AID 720693). Also: nearly all actives have a fitted effect of over 55% in size. Also: potency is read from the fitted curve at half-maximal effect.
Experiment [2] in a line: qHTS assay for identifying genotoxic compounds that show differential cytotoxicity against isogenic chicken DT40 cell lines with known DNA damage response pathways - wild type cell line (AID 743012). Also: nearly all actives have a fitted effect of over 60% in size. Also: potency is read from the fitted curve at half-maximal effect. The essentials: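 Using parental DT40 (300 cells/well), compounds delivered in DMSO incubate 40 h at 37 C/5% CO2. CellTiter-Glo reagent then stands 30 min at room temperature, and luminescence gives cell viability.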
(In qHTS, concentration-response curves come from the screen itself.)

Experiment [3] is described as follows: qHTS assay for identifying genotoxic compounds that show differential cytotoxicity against isogenic chicken DT40 cell lines with known DNA damage response pathways - Rev3 mutant cell line (AID 743014). Also: nearly all actives have a fitted effect of over 55% in size. Also: potency is read from the fitted curve at half-maximal effect.
A short description of experiment [4]: qHTS assay for identifying genotoxic compounds that show differential cytotoxicity against isogenic chicken DT40 cell lines with known DNA damage response pathways - Rad54/Ku70 mutant cell line (AID 743015). Also: nearly all actives have a fitted effect of over 60% in size. Also: potency is read from the fitted curve at half-maximal effect.
Experiment [5] can be described thus: qHTS assay to identify small molecule antagonists of the androgen receptor (AR) signaling pathway - cell viability counter screen (AID 743033; also: nearly all actives have a fitted effect of over 45% in size; also: potency is read from the fitted curve at half-maximal effect).
For experiment [6], the target named is Androgen receptor (Homo sapiens) (UniProt P10275). Briefly: qHTS assay to identify small molecule agonists of the androgen receptor (AR) signaling pathway (AID 743036; active = well fitted activation curve with a large enough effect in the signal ratio in the repeat runs, with a control signal flat, not every such curve was filed as active; inconclusive = weak or mixed curves, or effect the other way; inactive = no such curve, though single readings can be large or run the other way; the % refers to the signal ratio). An outline of the steps: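 Fluorescence from a beta-lactamase FRET substrate served as read-out in AR-UAS-bla GripTite HEK293 cells. Cells were treated with DMSO-dissolved compounds for 16 h at 37C, then with LiveBLAzer B/G substrate for 2 h at room temperature.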

The nature of experiment [7]: qHTS assay to identify small molecule antagonists of the androgen receptor (AR) signaling pathway using the MDA cell line - cell viability counter screen (AID 743041; also: nearly all actives have a fitted effect of over 45% in size; also: potency is read from the fitted curve at half-maximal effect). An outline of the steps:
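MDA-kb2 AR-luc cells (MMTV-luciferase, AR/GR responsive) treated with compounds plus R1881 agonist for 16 h at 37C. CellTiter-Fluor added at 15.5 h; fluorescence read after 30 min in the same wells.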

In experiment [8] the target is Androgen receptor (Homo sapiens) (UniProt P10275). The experiment can be described thus: qHTS assay to identify small molecule antagonists of the androgen receptor (AR) signaling pathway using the MDA cell line (AID 743042; also: nearly all actives have a fitted effect of over 55% in size; also: potency is read from the fitted curve at half-maximal effect). The essentials: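 MDA-kb2 breast carcinoma cells carrying MMTV-luciferase (AR/GR responsive) were co-treated with compounds and the agonist R1881 for 16 h at 37C. Inhibition read as ONE-Glo luminescence; CellTiter-Fluor fluorescence measured in parallel for cytotoxicity.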

A short description of experiment [9]: qHTS assay to identify small molecule antagonists of the thyroid receptor (TR) signaling pathway (AID 743065). Also: nearly all actives have a fitted effect of over 55% in size. Also: potency is read from the fitted curve at half-maximal effect. The essentials:
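GH3.TRE-Luc rat pituitary cells (two TREs driving luciferase) were dosed with compound, then stimulated with 1 nM T3 (final) for 23.5 h at 37 C. ONE-Glo luminescence was the read-out, with CellTiter-Fluor fluorescence as the cytotoxicity counter-screen.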

In experiment [10] the test system is thyroid hormone receptor (rat, GH3 cells). Briefly: qHTS assay to identify small molecule agonists of the thyroid receptor (TR) signaling pathway (AID 743066; calls by dose curve).
Experiment [11] concerns the target Estrogen receptor (Homo sapiens) (UniProt P03372). Briefly: qHTS assay to identify small molecule antagonists of the estrogen receptor alpha (ER-alpha) signaling pathway (AID 743069; active = well fitted curve in the direction sought with a large enough effect in the signal ratio in the repeat runs, not every such curve was filed as active; inconclusive = weak or mixed curves, or effect the other way; inactive = no such curve, though single readings can be large or run the other way; the % refers to the signal ratio; also: potency is read from the fitted curve at half-maximal effect). An outline of the steps:
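HEK293 ER-alpha-UAS-bla GripTite cells, held overnight in 2% charcoal-stripped FBS, 5,000 cells/well, preincubated 4 h, then compound plus 17beta-estradiol for 18 h at 37C. Beta-lactamase read by LiveBLAzer B/G FRET substrate, 2 h at room temperature.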

Experiment [12] is described as follows: qHTS assay to identify small molecule antagonists of the estrogen receptor alpha (ER-alpha) signaling pathway - cell viability counter screen (AID 743074; calls by dose curve;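 also: HEK293 cells carrying ER-alpha-UAS-bla reporter stimulated with 17beta-estradiol; nearly all actives have a fitted effect of over 45% in size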; also: potency is read from the fitted curve at half-maximal effect).
The nature of experiment [13]: qHTS assay to identify small molecule antagonists of the estrogen receptor alpha (ER-alpha) signaling pathway using the BG1 cell line - cell viability counter screen (AID 743081).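 Also: compound given together with 17beta-estradiol as the ER stimulus; nearly all actives have a fitted effect of over 45% in size.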 Also: potency is read from the fitted curve at half-maximal effect.
The next experiment deals with Aromatase (Homo sapiens) (UniProt P11511). The experiment can be described thus: qHTS assay to identify aromatase inhibitors (AID 743083). Also: nearly all actives have a fitted effect of over 55% in size. Also: potency is read from the fitted curve at half-maximal effect.
Experiment [14] in a line: qHTS assay to identify aromatase inhibitors - cell viability counter screen (AID 743084). Also: potency is read from the fitted curve at half-maximal effect.
The target of experiment [15] is Androgen receptor (Homo sapiens) (UniProt P10275). Briefly: qHTS assay to identify small molecule agonists of the androgen receptor (AR) signaling pathway using the MDA cell line (AID 743040; also: nearly all actives have a fitted effect of over 20% in size). An outline of the steps:
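MDA-kb2 breast carcinoma cells carrying MMTV-luciferase (responsive to AR and GR), plated 5 h then treated 16 h with compounds at 37C, 0% CO2. Read-out was ONE-Glo luminescence after 30 min at room temperature.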

Experiment [16] has as its target Estrogen receptor (Homo sapiens) (UniProt P03372). The experiment can be described thus: qHTS assay to identify small molecule agonists of the estrogen receptor alpha (ER-alpha) signaling pathway (AID 743075; calls by dose curve; also: potency is read from the fitted curve at half-maximal effect). The note with it: HEK293 ER-alpha-UAS-bla, beta-lactamase FRET ratio, 18 h; activation: at 70.1 µM (top of the series).
Experiment [17] can be described thus: qHTS assay to identify small molecule antagonists of the estrogen receptor alpha (ER-alpha) signaling pathway using the BG1 cell line (AID 743080; calls by dose curve;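 also: BG1 cells stimulated with 17beta-estradiol alongside compound; nearly all actives have a fitted effect of over 25% in size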; also: potency is read from the fitted curve at half-maximal effect). The essentials: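 BG1-Luc-4E2 cells (endogenous full-length ER-alpha, 4xERE luciferase) hormone-starved 5 days in charcoal-stripped FBS, plated 4,000/well for 24 h, then compound plus 17beta-estradiol for 21.5 h at 37 C; ONE-Glo luminescence read.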

Experiment [18] is described as follows: qHTS assay to identify small molecule antagonists of the thyroid receptor (TR) signaling pathway - cell viability counter screen (AID 743064). Also: nearly all actives have a fitted effect of over 50% in size. Also: potency is read from the fitted curve at half-maximal effect. An outline of the steps:
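Fluorescence from CellTiter-Fluor, added after 23.5 h exposure at 37 °C, reported viability of GH3.TRE-Luc cells co-treated with compound and 1 nM T3. Measured in the same wells as the luciferase TR readout.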

Experiment [19] concerns the target Estrogen receptor (Homo sapiens) (UniProt P03372). Briefly: qHTS assay to identify small molecule agonists of the estrogen receptor alpha (ER-alpha) signaling pathway using the BG1 cell line (AID 743079). Also: nearly all actives have a fitted effect of over 20% in size. The note with it: BG1Luc4E2 cells, ERE-luciferase agonist, 22 h; at 70.3 µM (top of the series).
% is scaled to controls: 0 for no effect and ±100 for the full control effect.

Sequence of Aromatase (Homo sapiens) (P11511 whole entry, looked up): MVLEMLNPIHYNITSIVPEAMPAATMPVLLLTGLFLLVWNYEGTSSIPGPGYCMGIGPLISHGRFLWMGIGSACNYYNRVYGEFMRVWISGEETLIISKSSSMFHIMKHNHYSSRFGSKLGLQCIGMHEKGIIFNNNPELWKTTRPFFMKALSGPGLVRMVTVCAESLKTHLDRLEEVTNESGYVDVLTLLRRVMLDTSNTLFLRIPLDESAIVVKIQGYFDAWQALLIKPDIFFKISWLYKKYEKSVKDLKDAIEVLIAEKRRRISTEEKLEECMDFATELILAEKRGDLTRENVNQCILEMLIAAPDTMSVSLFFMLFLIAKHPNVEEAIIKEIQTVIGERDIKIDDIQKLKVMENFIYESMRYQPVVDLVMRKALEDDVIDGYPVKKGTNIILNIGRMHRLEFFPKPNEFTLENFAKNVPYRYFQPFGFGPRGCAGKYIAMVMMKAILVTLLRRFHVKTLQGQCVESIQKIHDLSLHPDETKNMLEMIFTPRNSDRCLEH
Sequence of Androgen receptor (Homo sapiens) (P10275 whole entry, looked up): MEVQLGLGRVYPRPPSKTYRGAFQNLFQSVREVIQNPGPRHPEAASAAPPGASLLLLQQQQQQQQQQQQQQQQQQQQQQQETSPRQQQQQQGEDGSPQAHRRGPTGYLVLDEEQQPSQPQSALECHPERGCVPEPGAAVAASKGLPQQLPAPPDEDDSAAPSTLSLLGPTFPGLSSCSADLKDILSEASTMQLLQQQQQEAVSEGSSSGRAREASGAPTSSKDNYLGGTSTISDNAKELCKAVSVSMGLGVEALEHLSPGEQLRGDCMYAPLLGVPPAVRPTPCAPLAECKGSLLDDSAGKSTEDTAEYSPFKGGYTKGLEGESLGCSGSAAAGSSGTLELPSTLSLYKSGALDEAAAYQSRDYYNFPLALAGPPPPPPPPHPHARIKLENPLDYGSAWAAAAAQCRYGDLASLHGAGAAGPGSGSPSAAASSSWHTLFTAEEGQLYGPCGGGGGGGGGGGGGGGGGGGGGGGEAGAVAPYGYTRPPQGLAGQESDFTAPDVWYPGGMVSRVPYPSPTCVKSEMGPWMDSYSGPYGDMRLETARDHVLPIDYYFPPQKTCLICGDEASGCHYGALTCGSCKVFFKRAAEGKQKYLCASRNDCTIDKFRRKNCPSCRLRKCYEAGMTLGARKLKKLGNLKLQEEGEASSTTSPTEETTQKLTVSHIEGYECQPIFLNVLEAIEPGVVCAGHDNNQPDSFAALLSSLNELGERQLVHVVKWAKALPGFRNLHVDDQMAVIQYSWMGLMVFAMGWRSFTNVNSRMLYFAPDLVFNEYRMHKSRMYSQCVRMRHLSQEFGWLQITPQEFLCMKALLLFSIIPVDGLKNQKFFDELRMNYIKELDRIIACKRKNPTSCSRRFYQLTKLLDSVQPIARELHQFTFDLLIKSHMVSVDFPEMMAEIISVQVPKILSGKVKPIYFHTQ
Sequence of Estrogen receptor (Homo sapiens) (P03372 whole entry, looked up): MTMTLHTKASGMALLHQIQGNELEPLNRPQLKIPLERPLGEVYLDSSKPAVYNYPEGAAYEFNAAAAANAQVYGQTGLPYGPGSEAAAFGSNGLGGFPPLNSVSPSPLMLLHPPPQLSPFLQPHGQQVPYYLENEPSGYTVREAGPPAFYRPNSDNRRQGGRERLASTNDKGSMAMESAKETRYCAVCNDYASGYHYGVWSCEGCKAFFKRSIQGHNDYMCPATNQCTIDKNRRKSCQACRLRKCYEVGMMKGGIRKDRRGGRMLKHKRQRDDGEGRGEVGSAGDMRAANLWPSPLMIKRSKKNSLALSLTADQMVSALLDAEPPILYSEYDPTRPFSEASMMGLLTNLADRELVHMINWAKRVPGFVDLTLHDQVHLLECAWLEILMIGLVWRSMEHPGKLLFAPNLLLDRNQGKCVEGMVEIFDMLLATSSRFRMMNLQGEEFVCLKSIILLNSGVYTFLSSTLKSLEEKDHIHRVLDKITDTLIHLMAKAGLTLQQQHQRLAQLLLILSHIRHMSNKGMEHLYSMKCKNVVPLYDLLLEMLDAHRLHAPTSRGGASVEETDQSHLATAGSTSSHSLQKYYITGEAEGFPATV

On to `Clc1ccc2cc3ccccc3cc2c1`, for which the Potency entry in experiment [1], in experiment [2], in [3], in [4], in experiment [5] and in experiment [6] was “inactive” in each case. For the same compound, the Potency result in [7], in experiment [8], in experiment [9], in experiment [10], in experiment [11] and in experiment [12] was “inactive” in each case. Moreover, the Potency entry (in experiment [13]; with Aromatase (Homo sapiens); in [14]) was “inactive” in each case.

Turning to `CCCCCCCCCCCCCC[P+](CCCC)(CCCC)CCCC` (tested in a mixture with another compound), the Potency in experiment [1] was 8.76 µM (active); in experiment [2], 0.388 µM (active); in experiment [3], 0.218 µM (active); in [4], 0.218 µM (active); in experiment [5] it was 0.983 µM (active); in [8], 3.46 µM (active). The figures for the Potency (in experiment [13]; with Aromatase (Homo sapiens); in experiment [14]) were 15.4 µM (active), 4.35 µM (active) and 4.35 µM (active), respectively. For the same compound, the Potency result in experiment [15] was “inactive”.

`Cc1c(C)c2c(c(C)c1O)CCC(C)(COc1ccc(CC3SC(=O)NC3=O)cc1)O2` (stereo not given): the Potency entry in [1], in [15], in [7], in experiment [10], in [12] and in experiment [16] was “inactive” each time. Moreover, the Potency entry in experiment [13] and in experiment [14] was “inactive” each time. Moreover, the Potency in [2] is 10.6 µM (active) and 17.2 µM (active); in experiment [3] it was 26.6 µM (active) and 15.4 µM (active); in experiment [4], 10.6 µM (active) and 24.3 µM (active); in [5] it was “inactive and 24.5 µM (active)”; in [9], 13.3 µM (active) and 24.3 µM (active); in experiment [17] it was 23.7 µM (active). Further, the Potency with Aromatase (Homo sapiens) was 29.8 µM (active) and 61.1 µM (active).

Consider `CCCCCCCCCCCC(=O)NCCCN(C)C`, for which the Potency in experiment [1] is 30.9 µM (active); in experiment [2], 6.11 µM (active); in [3], 10.9 µM (active); in [4] it was 6.86 µM (active); in experiment [5], 43.6 µM (active); in experiment [18], 17.2 µM (active). The Potency in [9] was 17.2 µM (active); in experiment [12], 49 µM (active); in experiment [13] it was 61.1 µM (active); with Aromatase (Homo sapiens) it was 43.3 µM (active); in experiment [14], 54.5 µM (active). Besides, in experiment [15], the Potency entry is “inactive”.

With `C=CC(=O)OCC(CO)(COC(=O)C=C)COC(=O)C=C`, the Potency in [1] is 6.19 µM (active) and 11 µM (active); in experiment [2] it was 1.73 µM (active) and 2.17 µM (active); in [3], 1.22 µM (active) and 2.43 µM (active); in experiment [4], 1.37 µM (active) and 1.72 µM (active); in [5] it was 6.94 µM (active) and 11 µM (active); in experiment [7] it was 17.3 µM (active) and 27.3 µM (active). In addition, the Potency in [8] is 2.18 µM (active) and 3.86 µM (active); in experiment [18], 2.44 µM (active) and 2.17 µM (active); in [9], 1.73 µM (active) and 1.72 µM (active); in experiment [12], 39 µM (active) and 49 µM (active); in experiment [16] it was 13.9 µM [inconclusive] (active) and 12.3 µM [inconclusive] (active); in experiment [13] it was 27.4 µM (active) and 27.3 µM (active). In addition, the Potency with Aromatase (Homo sapiens) is 2.74 µM (active) and 5.45 µM (active); in experiment [14], 2.18 µM (active) and 4.86 µM (active). Moreover, the Potency result in [10] is “inactive”.

Turning to `Cc1onc(-c2c(Cl)cccc2Cl)c1C(=O)N[C@@H]1C(=O)N2[C@@H]1SC(C)(C)[C@@H]2C(=O)O`, the Potency result in experiment [1], in [2], in [3], in experiment [4], in experiment [5] and in experiment [15] was “inactive” throughout. For the same compound, the Potency result in experiment [7], in experiment [8], in experiment [18], in experiment [10], in experiment [12] and in experiment [13] was “inactive” throughout. In addition, the Potency result (in the experiment with Aromatase (Homo sapiens); in [14]) was “inactive” throughout.

For the compound `Fc1ccc([C@@H]2CCNC[C@H]2COc2ccc3c(c2)OCO3)cc1`, the Potency entry in experiment [1], in experiment [15], in experiment [16] and in experiment [17] was “inactive” throughout. The Potency in [2] is 3.76 µM (active); in [3], 7.5 µM (active); in experiment [4] it was 7.5 µM (active); in experiment [5], 8.49 µM (active); in experiment [7] it was 18.8 µM (active); in [8], 21.1 µM (active). Also, the Potency in experiment [18] was 11.9 µM (active); in experiment [9] it was 10.6 µM (active).

Regarding `CCCCCCCCCCCCCCCC(=O)OC[C@H](O)[C@H]1OC(=O)C(O)=C1O`, the Potency entry in experiment [1], in experiment [2], in [3], in experiment [4], in [5] and in experiment [6] was “inactive” in each case. The Potency result in experiment [15], in experiment [8], in experiment [18], in experiment [9], in experiment [10] and in experiment [11] was “inactive” each time. The Potency result (in [12]; in experiment [16]; in experiment [17]; in experiment [13]; in the experiment with Aromatase (Homo sapiens); in experiment [14]) was “inactive” throughout. Besides, the activation in experiment [19] was 0.436% (inactive) and 6.85% (inactive).

In the case of `CC(C)(C)C(=O)OCOC(=O)C1N2C(=O)CC2S(=O)(=O)C1(C)C` (stereo not given), the Potency result in [1], in experiment [2], in [3], in [4], in experiment [5] and in [6] was “inactive” in each case. For the same compound, the Potency result in [15], in experiment [7], in experiment [8], in experiment [18], in experiment [9] and in [10] was “inactive” in each case. In addition, the Potency entry (in experiment [12]; in experiment [16]; in [17]; in [13]; with Aromatase (Homo sapiens); in [14]) was “inactive” in each case. Further, the Potency in [11] is 3.38 µM [inconclusive] (active). The activation in experiment [19] is -1.04% (inactive).

Take `CCCCCCCCCCCCCCCS(=O)(=O)Oc1ccccc1`: the Potency entry in experiment [1], in experiment [2], in experiment [3], in experiment [4], in experiment [5] and in experiment [7] was “inactive” in each case. For the same compound, the Potency result in experiment [18], in experiment [9], in experiment [10], in [11], in experiment [12] and in experiment [16] was “inactive” in each case. Moreover, the Potency result (in experiment [17]; in [13]; in the experiment with Aromatase (Homo sapiens); in experiment [14]) was “inactive” in each case. The activation in experiment [19] is -9.91% (inactive).

As for `O=[N+]([O-])c1ccccc1Nc1ccccc1`, the Potency result in experiment [1], in experiment [2], in experiment [3], in experiment [4], in [5] and in experiment [7] was “inactive” throughout. The Potency entry in experiment [18], in experiment [9], in [10], in [11], in experiment [12] and in experiment [16] was “inactive” in each case. Moreover, the Potency entry in experiment [17], in experiment [13] and in experiment [14] was “inactive” in each case. Moreover, the activation in [19] was 4.1% (inactive).
